High-throughput results (PubChem)
In the library only some 2.3% were active in any assay of this set; here they are far more common.
Mcl-1 Bim block = human Bim-Mcl-1 interaction inhibition | Bead-based flow cytometry, Bim peptide-Mcl-1 binding | AID 1009 | Q07820 | actives 0.1% (n = 190,000) | inhibition, % at 10 µM; in the data active = inhibition above about 40%;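 also: 0% = no compound tracer wells and 100% = peptide blocker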
Mcl1 Noxa PPI = Mcl-1/Noxa interaction inhibition; AID 1022; inhibition, % at 21.7 µM; TR-FRET Mcl-1/Noxa peptide binding, 2 h; actives 1.5% (n = 220,000); Q07820;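 active = compounds that cut the protein-peptide binding signal by more than 50% relative to plate controls in a single-dose test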;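 also: His-tagged Mcl-1 with rhodamine Noxa BH3 peptide and terbium anti-His antibody; 0% = Mcl-1 plus Noxa peptide wells and 100% = peptide-only wells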
Mcl1 Bid PPI = Mcl-1/Bid interaction inhibition; Q07820; inhibition, % at 21.7 µM; actives 0.97% (n = 220,000); TR-FRET Mcl-1/Bid-Dy647 peptide binding, 1536-well;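 active = compounds that cut the binding signal by more than half at the single screening dose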;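 also: His-tagged Mcl-1 with europium anti-His antibody binding Bid BH3 peptide; 0% = Mcl-1 plus peptide wells and 100% = peptide-only wells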
GLD-1 RNA inh = GLD-1-TGE RNA interaction inhibition (C. elegans); Q17339; actives 0.44% (n = 320,000); inhibition, % at 5.96 µM; purified GLD-1 + fluorescein TGE RNA, fluorescence polarization;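 active = percent inhibition above a per-plate cutoff, the plate mean of test compounds plus 3 SD, cut at about 30% in these data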;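 also: 0% = DMSO wells with GLD-1 and probe and 100% = wells lacking GLD-1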
Target sequence (Q17339 whole entry, looked up): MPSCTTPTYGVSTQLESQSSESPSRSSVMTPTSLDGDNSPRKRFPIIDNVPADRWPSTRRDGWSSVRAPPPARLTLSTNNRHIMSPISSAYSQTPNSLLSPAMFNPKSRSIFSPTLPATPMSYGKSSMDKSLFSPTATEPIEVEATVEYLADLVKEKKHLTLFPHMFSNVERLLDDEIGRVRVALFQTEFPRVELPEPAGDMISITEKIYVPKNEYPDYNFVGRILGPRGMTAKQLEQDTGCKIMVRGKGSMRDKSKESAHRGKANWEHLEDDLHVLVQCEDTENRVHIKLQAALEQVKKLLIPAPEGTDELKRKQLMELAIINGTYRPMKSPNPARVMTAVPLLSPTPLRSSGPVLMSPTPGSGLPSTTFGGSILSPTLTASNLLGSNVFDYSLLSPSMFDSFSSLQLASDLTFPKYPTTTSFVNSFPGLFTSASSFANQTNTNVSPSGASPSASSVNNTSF
MCL1 BIM primary = disrupts human MCL1 binding to BIM-BH3 peptide; AID 2057; actives 0.68% (n = 320,000); GST-MCL1 / FITC-Bim-BH3 fluorescence polarization; Q07820; inhibition, % at 10.9 µM;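 active = inhibition above the mean inhibition of all tested compounds plus 3 SD, set per campaign, cut at about 40% in these data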;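 also: 0% = DMSO wells and 100% = unlabeled Bim-BH3 peptide control; higher means more loss of mP so more displacement of Bim peptide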
Bcl-xL primary = blocks human Bcl-xL binding to Bim BH3 peptide; AID 2129; actives 0.7% (n = 320,000); GST-Bcl-xL / FITC-Bim BH3 peptide fluorescence polarization; inhibition, % at 10.9 µM;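 active = inhibition above the mean of all tested compounds plus 3 SD, cutoff set per campaign, cut at about 30% in these data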;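 also: 0% = DMSO wells and 100% = unlabeled Bim-BH3 peptide competitor; inhibitors lower millipolarization by displacing the labeled peptide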
Target sequence (Q07817 whole entry, looked up): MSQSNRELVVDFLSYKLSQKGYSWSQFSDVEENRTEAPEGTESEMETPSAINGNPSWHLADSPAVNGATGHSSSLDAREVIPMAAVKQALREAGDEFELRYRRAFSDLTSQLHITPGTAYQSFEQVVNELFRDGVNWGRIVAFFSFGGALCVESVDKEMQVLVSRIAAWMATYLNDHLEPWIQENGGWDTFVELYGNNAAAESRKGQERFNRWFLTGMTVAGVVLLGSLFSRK
* = called active by the depositor.

Results for COc1ccccc1OC(=O)Nc1ccc(Cl)cc1 ?
GLD-1 RNA inh: 10.6; MCL1 BIM primary: 46.7*; Bcl-xL primary: 48.5*

How did COc1ccc(OC)c(CCNC(=O)Cn2sc3nc(C)cc(C)c3c2=O)c1 do in these assays?
Mcl-1 Bim block: -10.0; Mcl1 Noxa PPI: 56.2*; Mcl1 Bid PPI: -19.4; GLD-1 RNA inh: 1.2; MCL1 BIM primary: 15.8; Bcl-xL primary: 2.3

Results for COc1cc(/C=C(\CC(=O)O)c2nc3ccccc3s2)cc(OC)c1O ?
Mcl-1 Bim block: -1.0; Mcl1 Noxa PPI: 57.7*; Mcl1 Bid PPI: 18.9; GLD-1 RNA inh: -3.9; MCL1 BIM primary: 15.3; Bcl-xL primary: 17.4

Results for COc1ccc(S(=O)(=O)n2nc(-c3ccc(Cl)cc3)cc2N)cc1 ?
Mcl1 Noxa PPI: -4.8; Mcl1 Bid PPI: 7.1; GLD-1 RNA inh: -0.2; MCL1 BIM primary: 1.8; Bcl-xL primary: 5.1

Results for COc1ccc2nc3cccc(OC)c3nc2c1 ?
Mcl-1 Bim block: 2.0; Mcl1 Noxa PPI: 21.9; Mcl1 Bid PPI: -35.4; GLD-1 RNA inh: 24.2; MCL1 BIM primary: 33.0; Bcl-xL primary: 45.9*

How did O=C1NN(c2ccccc2)C(=O)/C1=C\c1ccc2c(c1)OCO2 do in these assays?
GLD-1 RNA inh: 8.1; MCL1 BIM primary: 6.2; Bcl-xL primary: 8.6

Results for CC1=Nc2ccccc2/C1=C\c1nc(-c2ccccc2)oc1O ?
Mcl-1 Bim block: 0.0; Mcl1 Noxa PPI: 10.7; Mcl1 Bid PPI: -23.3; GLD-1 RNA inh: -61.1; MCL1 BIM primary: -18.8; Bcl-xL primary: -1.6

What do the screens show for `COc1ccc(O)c(-c2cn[nH]c2-c2cccs2)c1`?
Mcl-1 Bim block: -1.0; Mcl1 Noxa PPI: 54.7*; Mcl1 Bid PPI: -15.9; GLD-1 RNA inh: -1.1; MCL1 BIM primary: -1.4; Bcl-xL primary: 2.8

How did O=C(CSc1ccsc1[N+](=O)[O-])Nc1cc(F)ccc1F do in these assays?
Mcl-1 Bim block: -4.0; Mcl1 Noxa PPI: 103.9*; Mcl1 Bid PPI: -10.9

How did C=CCc1c(C)nc(SCC(N)=O)[nH]c1=O do in these assays?
Mcl-1 Bim block: 0.0; Mcl1 Noxa PPI: 27.1; Mcl1 Bid PPI: 9.9; GLD-1 RNA inh: -12.9; MCL1 BIM primary: -1.1; Bcl-xL primary: -0.6

What do the screens show for `COc1ccccc1-c1nnc(NC(=O)c2ccc3c(c2)OCO3)s1`?
Mcl-1 Bim block: -2.0; Mcl1 Noxa PPI: 13.9; Mcl1 Bid PPI: 62.6*; GLD-1 RNA inh: 3.5; MCL1 BIM primary: -1.8; Bcl-xL primary: -2.7

How did COc1cc(CN2C(=S)NC(C)(C)CC2(C)O)cc(OC)c1 (stereo unspecified) do in these assays?
Mcl-1 Bim block: -3.0; Mcl1 Noxa PPI: 1.2; Mcl1 Bid PPI: -49.2; GLD-1 RNA inh: -0.6; MCL1 BIM primary: 10.8; Bcl-xL primary: 6.7

How did CC(=O)c1ccc2noc(-c3ccc(Cl)cc3)c2c1 do in these assays?
Mcl-1 Bim block: 1.0; Mcl1 Noxa PPI: 4.6; Mcl1 Bid PPI: -34.4; GLD-1 RNA inh: 6.6; MCL1 BIM primary: 1.6; Bcl-xL primary: 3.2

What do the screens show for `CCC(O)(CC)C(=O)N(Nc1ccc(C)cc1)c1ccc(C)cc1`?
GLD-1 RNA inh: -2.2; MCL1 BIM primary: 6.7; Bcl-xL primary: 1.4

Results for CCOc1ccc(N(C)S(=O)(=O)c2ccc3[nH]cc(C(=O)NCC4CCCO4)c(=O)c3c2)cc1 (stereo unspecified) ?
Mcl-1 Bim block: 4.0; Mcl1 Noxa PPI: 45.3; Mcl1 Bid PPI: 10.6; GLD-1 RNA inh: 1.5; MCL1 BIM primary: -6.3; Bcl-xL primary: 5.0

Results for COCCNC(=O)CCCCCn1c(=S)[nH]c2ccccc2c1=O ?
Mcl-1 Bim block: 1.0; Mcl1 Noxa PPI: 17.7; Mcl1 Bid PPI: -70.2; GLD-1 RNA inh: 8.0; MCL1 BIM primary: -1.4; Bcl-xL primary: 5.4

Results for N#CCc1ccc(NC(=O)Cn2c(=O)oc3ccccc32)cc1 ?
GLD-1 RNA inh: -3.2; MCL1 BIM primary: 1.0; Bcl-xL primary: 2.1

What do the screens show for `O=c1c2cc(Cl)ccc2nc(-c2ccccc2Cl)n1O`?
Mcl-1 Bim block: 3.0; Mcl1 Noxa PPI: 1.8; Mcl1 Bid PPI: 88.4*; GLD-1 RNA inh: -11.8; MCL1 BIM primary: -8.8; Bcl-xL primary: -4.0

What do the screens show for `Cc1cc2cc(CNC(=O)c3cc4ccccc4o3)ccc2n1C`?
Mcl-1 Bim block: -4.0; Mcl1 Noxa PPI: -46.7; Mcl1 Bid PPI: -87.4; GLD-1 RNA inh: 39.5*; MCL1 BIM primary: 32.3; Bcl-xL primary: 30.6*

How did CC(C)CNC(=O)CSc1nc2scc(-c3ccccc3)c2c(=O)[nH]1 do in these assays?
Mcl-1 Bim block: 0.0; Mcl1 Noxa PPI: 53.5*; Mcl1 Bid PPI: -73.1; GLD-1 RNA inh: 1.5; MCL1 BIM primary: -0.6; Bcl-xL primary: 2.5

Results for Cc1ccc(-c2cc(C(=O)NN3CCOCC3)c3cc(Br)ccc3n2)o1 ?
Mcl-1 Bim block: 1.0; Mcl1 Noxa PPI: 56.7*; Mcl1 Bid PPI: 0.6; GLD-1 RNA inh: 4.6; MCL1 BIM primary: 10.5; Bcl-xL primary: 7.1

What do the screens show for `CC1CCc2c(sc3ncn(CCO)c(=O)c23)C1` (stereo unspecified)?
Mcl-1 Bim block: 1.0; Mcl1 Noxa PPI: -0.6; Mcl1 Bid PPI: 3.8; GLD-1 RNA inh: 2.9; MCL1 BIM primary: -1.8; Bcl-xL primary: 0.6

Results for C=C(C)C(=O)Nc1cccc(C2=NOC3(C2)C[C@@H](C(N)=O)N(C(=O)C(=C)C)C3)c1 (stereo partly specified) ?
Mcl1 Noxa PPI: 82.3*; Mcl1 Bid PPI: -62.7; GLD-1 RNA inh: 1.8; MCL1 BIM primary: -20.1; Bcl-xL primary: -2.7

Results for CN(C)C(=O)c1ccccc1NC(=O)Cc1cccc2ccccc12 ?
GLD-1 RNA inh: -3.5; MCL1 BIM primary: 1.5; Bcl-xL primary: 2.7

How did Cc1nnc(SCC(=O)NC(C)c2ccccc2)[nH]c1=O (stereo unspecified) do in these assays?
Mcl-1 Bim block: 0.0; Mcl1 Noxa PPI: 8.5; Mcl1 Bid PPI: -29.9; GLD-1 RNA inh: -15.7; MCL1 BIM primary: -7.2; Bcl-xL primary: -3.7

What do the screens show for `O=C(Cc1ccc2cccnc2c1)c1ccc(O)cc1O`?
Mcl-1 Bim block: -4.0; Mcl1 Noxa PPI: 12.5; Mcl1 Bid PPI: -31.1; GLD-1 RNA inh: -1.7; MCL1 BIM primary: 7.0; Bcl-xL primary: 6.0

How did COc1cc(C(=O)OCCCN2CCCN(CCCOC(=O)c3cc(OC)c(OC)c(OC)c3)CC2)cc(OC)c1OC do in these assays?
GLD-1 RNA inh: 2.0; MCL1 BIM primary: 1.2; Bcl-xL primary: 4.2

What do the screens show for `Clc1cncc(Cl)c1NNc1c2ccccc2nc2ccccc12`?
Mcl-1 Bim block: -6.0; Mcl1 Noxa PPI: 57.6*; Mcl1 Bid PPI: -9.3; GLD-1 RNA inh: 11.2; MCL1 BIM primary: 4.5; Bcl-xL primary: 9.9

Results for O=C(NC(=S)NCc1cccnc1)c1ccc([N+](=O)[O-])cc1 ?
Mcl-1 Bim block: -2.0; Mcl1 Noxa PPI: 3.2; Mcl1 Bid PPI: 70.6*; GLD-1 RNA inh: -1.0; MCL1 BIM primary: 9.9; Bcl-xL primary: 6.4

Results for C=CCOc1ccc(Br)cc1CNCCCN1CCOCC1 ?
Mcl-1 Bim block: -3.0; Mcl1 Noxa PPI: 57.0*; Mcl1 Bid PPI: 33.1; GLD-1 RNA inh: 0.1; MCL1 BIM primary: 6.9; Bcl-xL primary: 1.9
